Tests used:
Assay in all cases: PBM binding z-score (relative to random genomic background probes); higher = stronger binding; sequences stand for … in GC…GCGATTGACAGCGTAGAATGAAGG
[1] = test system: RARb homodimer (NR concentration 270 nM)
Summary of the method: (§1)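 Each nuclear receptor dimer, without ligand, was incubated for 1 h on custom Agilent 4×180K protein-binding microarrays. Binding was detected with antibodies against each partner (one per run), and scanned fluorescence was regression-normalized. The binding z-scores are referenced to random human genomic background probes.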

[2] = test system: RARg:RXRa (NR concentration 270 nM, RXRa partner concentration 90 nM)
Summary of the method: as §1

[3] = test system: RARg homodimer (NR concentration 270 nM)
Summary of the method: as §1

[4] = test system: RXRa DBDmut IVT, anti-RXR (DBD mutation: RXRa K156A/R161A, NR concentration 90 nM)
Summary of the method: as §1

[5] = test system: RXRa homodimer (NR concentration 180 nM)
Summary of the method: as §1

[6] = test system: THRa:RXRa (NR concentration 90 nM, RXRa partner concentration 90 nM)
Summary of the method: as §1

[7] = test system: THRa homodimer (NR concentration 90 nM)
Summary of the method: as §1

[8] = test system: VDR homodimer (NR concentration 270 nM)
Summary of the method: as §1

Sequence: GCGACTGGGGCATCAGCAGGTCACCATAACTTAA
- PBM binding z-score [1]: 3.25
- PBM binding z-score [2]: 3.79
- PBM binding z-score [3]: 2.47
- PBM binding z-score [4]: -0.121
- PBM binding z-score [5]: 2.14
- PBM binding z-score [6]: 3.02
- PBM binding z-score [7]: 1.44
- PBM binding z-score [8]: 0.619

Sequence: CAAACTAGGTCACATAGGTCAAAGTCCGTGCGTA
- PBM binding z-score [1]: 4.67
- PBM binding z-score [2]: 5.93
- PBM binding z-score [3]: 6.3
- PBM binding z-score [4]: 2.56
- PBM binding z-score [5]: 5.67
- PBM binding z-score [6]: 4.09
- PBM binding z-score [7]: 1.78
- PBM binding z-score [8]: 3.91

Sequence: TGCATGAGGTTAAAGATCAGGGAACGTGGCGTCG
- PBM binding z-score [1]: 1.02
- PBM binding z-score [2]: 2.55
- PBM binding z-score [3]: 1.33
- PBM binding z-score [4]: 1.43
- PBM binding z-score [5]: 3.68
- PBM binding z-score [6]: 2.71
- PBM binding z-score [7]: 0.949
- PBM binding z-score [8]: 1.11

Sequence: ACTAGTTGGTCAGCAGAGGTCACACACAATTCGG
- PBM binding z-score [1]: 5.13
- PBM binding z-score [2]: 5.03
- PBM binding z-score [3]: 5.13
- PBM binding z-score [4]: 1.14
- PBM binding z-score [5]: 5.43
- PBM binding z-score [6]: 4.52
- PBM binding z-score [7]: 2.95
- PBM binding z-score [8]: 3.3

Sequence: TCATATAGGTAAAAGGTGAAACTCGGTGTGGTAA
- PBM binding z-score [1]: 2.15
- PBM binding z-score [2]: 2.48
- PBM binding z-score [3]: 1.17
- PBM binding z-score [4]: 1.9
- PBM binding z-score [5]: 3.81
- PBM binding z-score [6]: 2.16
- PBM binding z-score [7]: 0.677
- PBM binding z-score [8]: 0.686

Sequence: ATCGAAAGGTCGTGAGGTGAGAATACAGAAAGGC
- PBM binding z-score [1]: 3.14
- PBM binding z-score [2]: 4.62
- PBM binding z-score [3]: 3.89
- PBM binding z-score [4]: 1.28
- PBM binding z-score [5]: 5.3
- PBM binding z-score [6]: 3.49
- PBM binding z-score [7]: 1.44
- PBM binding z-score [8]: 0.87

Sequence: TCAGACAGGTGAAGGTAACTCAGGTACGCAGTCG
- PBM binding z-score [1]: 1
- PBM binding z-score [2]: 0.581
- PBM binding z-score [3]: 0.551
- PBM binding z-score [4]: 1.37
- PBM binding z-score [5]: 0.995
- PBM binding z-score [6]: 1.48
- PBM binding z-score [7]: 0.516
- PBM binding z-score [8]: 0.357

Sequence: TGTCAAAGTGCAAAGGTAACGTAAGTATCCACAC
- PBM binding z-score [1]: 1.33
- PBM binding z-score [2]: 2.55
- PBM binding z-score [3]: 1.78
- PBM binding z-score [4]: 0.968
- PBM binding z-score [5]: 2.55
- PBM binding z-score [6]: 1.94
- PBM binding z-score [7]: -0.723
- PBM binding z-score [8]: 0.351

Sequence: TATACAGGGTGAAAGGCCAGAGTACGAATGTCGA
- PBM binding z-score [1]: 1.29
- PBM binding z-score [2]: 1.67
- PBM binding z-score [3]: 1.69
- PBM binding z-score [4]: -0.111
- PBM binding z-score [5]: 2.07
- PBM binding z-score [6]: 1.18
- PBM binding z-score [7]: -0.0839
- PBM binding z-score [8]: 0.653

Sequence: CATAGAGGGTCAGCTAGGCCAGAGTAGGGACGGC
- PBM binding z-score [1]: 3.06
- PBM binding z-score [2]: 3.83
- PBM binding z-score [3]: 4.33
- PBM binding z-score [4]: 0.356
- PBM binding z-score [5]: 3.3
- PBM binding z-score [6]: 2
- PBM binding z-score [7]: 0.171
- PBM binding z-score [8]: 0.395

Sequence: CGTCCAAGGTCAAAGGTCAGTGAGGAGATGACGG
- PBM binding z-score [1]: 5.41
- PBM binding z-score [2]: 8.78
- PBM binding z-score [3]: 8.47
- PBM binding z-score [4]: 3.92
- PBM binding z-score [5]: 10.4
- PBM binding z-score [6]: 4.81
- PBM binding z-score [7]: 2.98
- PBM binding z-score [8]: 4.41

Sequence: AGTCAAAGTTCAGGACGAGGTATCGTAAAGCACG
- PBM binding z-score [1]: 2.81
- PBM binding z-score [2]: 4.03
- PBM binding z-score [3]: 4.67
- PBM binding z-score [4]: 2.93
- PBM binding z-score [5]: 2.81
- PBM binding z-score [6]: 2.54
- PBM binding z-score [7]: 0.691
- PBM binding z-score [8]: 2.06

Sequence: GCATATAGGTAATACAAGGTTAAAGTCCGATTGT
- PBM binding z-score [1]: 1.42
- PBM binding z-score [2]: 0.95
- PBM binding z-score [3]: 0.775
- PBM binding z-score [4]: 0.599
- PBM binding z-score [5]: 1.39
- PBM binding z-score [6]: 4.03
- PBM binding z-score [7]: 0.575
- PBM binding z-score [8]: 0.898

Sequence: TAGCCTAGGTCATGCGTGCCAGTATAGTGTCGGC
- PBM binding z-score [1]: 3.14
- PBM binding z-score [2]: 3.78
- PBM binding z-score [3]: 3.75
- PBM binding z-score [4]: 0.805
- PBM binding z-score [5]: 2.85
- PBM binding z-score [6]: 2.96
- PBM binding z-score [7]: 1.22
- PBM binding z-score [8]: 0.552

Sequence: GAAACGAGGGCATTCGAGTTGATAGCATGGCGAT
- PBM binding z-score [1]: 0.628
- PBM binding z-score [2]: 1.26
- PBM binding z-score [3]: 1.38
- PBM binding z-score [4]: 3.03
- PBM binding z-score [5]: 1.09
- PBM binding z-score [6]: 3.47
- PBM binding z-score [7]: -0.43
- PBM binding z-score [8]: 3.34

Sequence: GCATATAGGTAATACAAAGTGAAAGTCCGATTGT
- PBM binding z-score [1]: -0.658
- PBM binding z-score [2]: 0.129
- PBM binding z-score [3]: 0.264
- PBM binding z-score [4]: 0.278
- PBM binding z-score [5]: 0.0953
- PBM binding z-score [6]: 0.0465
- PBM binding z-score [7]: -0.756
- PBM binding z-score [8]: -0.321

Sequence: TAGCCTAGGTCATTGGGCCAGTTTAGTACGCATC
- PBM binding z-score [1]: 2.94
- PBM binding z-score [2]: 3.74
- PBM binding z-score [3]: 3.68
- PBM binding z-score [4]: 1.46
- PBM binding z-score [5]: 2.81
- PBM binding z-score [6]: 3.03
- PBM binding z-score [7]: 1
- PBM binding z-score [8]: 1.46

Sequence: ATCTCTAGGTAACCAAGATCAGTGAATGCCGAAC
- PBM binding z-score [1]: -0.128
- PBM binding z-score [2]: 0.35
- PBM binding z-score [3]: 0.445
- PBM binding z-score [4]: -0.167
- PBM binding z-score [5]: 0.343
- PBM binding z-score [6]: 0.734
- PBM binding z-score [7]: 0.469
- PBM binding z-score [8]: -0.138
